Assay in all cases: NCI-60 one-dose screen, 48 h (100 = growth as untreated, 0 = no growth, -100 = all killed)
What all share (settings): 10 µM unless noted

Assay [1] has as its system DU-145 prostate.
Assay [2] concerns K-562 leukemia.
Assay [3] concerns MALME-3M melanoma.
Assay [4] deals with MDA-MB-231 breast.
In assay [5] the test system is RXF 393 renal.
Assay [6] deals with SF-268 CNS.
For assay [7], the system named is SF-295 CNS.
Assay [8] relates to SF-539 CNS.
Assay [9] deals with UACC-257 melanoma.
The test system of assay [10] is M14 melanoma.
The subject of assay [11] is HCT-15 colon.
For assay [12], the system named is HT29 colon.
The subject of assay [13] is SNB-75 CNS.
Assay [14] has as its system SNB-19 CNS.
The subject of assay [15] is U251 CNS.
Assay [16] concerns PC-3 prostate.
In assay [17] the test system is SK-MEL-5 melanoma.
Assay [18] concerns UACC-62 melanoma.
The test system of assay [19] is LOX IMVI melanoma.
In assay [20] the test system is SK-MEL-28 melanoma.

About 83,000 compounds went through this panel and 20% of them were active in at least one assay; those are over-represented in the sample as a whole.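 Single-concentration screen, 48 h exposure, 96-well plates. Endpoint: percent growth. Below 10 = active.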 Values without a mark were called inactive. Calls of active or inactive are those of the source.

Turning to `CC(C)CC(=O)C(CCc1ccccn1)C(C)C` (stereo not given), the growth is 111% in [1]; 107% in assay [2]; 109% in [3]; 108% in assay [4]; 124% in assay [5]; 103% in assay [6]. Further, the growth was 95.2% in assay [7]; 106% in [8]; 92.4% in assay [9]; 105% in assay [10]; 101% in assay [11]; 98.3% in assay [12]. The growth in [13] was 111%; in assay [14], 108%; in assay [15], 107%; in assay [16] it was 99.7%; in [17] it was 103%; in assay [18], 103%. Moreover, the growth is 96.5% in assay [19] and 109% in assay [20].

For the compound `CCN1C(=O)N(CC)C2C1NN=c1s/c(=C\c3ccc(Br)cc3)c(=O)n12` (stereo not given), the growth in assay [1] was 6.46% (active); in assay [2], 4.55% (active); in assay [3], 52.2%; in assay [4], 25.9%; in assay [5], 40.5%; in assay [6], 36.1%. The growth in assay [7] is 17.4%; in assay [8], -5.08% (active); in [9], 23.5%; in assay [10], 7.42% (active); in [11], 11.4%; in [12] it was 5.08% (active). Also, the growth in [13] was 26.2%; in assay [14], 21.4%; in assay [15], 16.5%; in assay [16], 18.6%; in assay [17], -4.8% (active); in assay [18], 39.9%. In addition, the growth in assay [19] is 25.1%; in assay [20] it was 59.9%.

For `CCCCCN(CCCCC)C(=O)C(CCC(=O)O)NC(=O)c1ccc(Cl)c(Cl)c1` (stereo not given), the growth in assay [1] was 113%; in assay [2], 115%; in assay [3], 104%; in [4], 88.1%; in assay [5] it was 106%; in [6], 110%. The growth in [7] is 110%; in assay [8], 113%; in [9] it was 111%; in assay [10], 109%; in assay [11], 112%; in assay [12] it was 109%. Moreover, the growth in assay [13] was 93.3%; in assay [14] it was 112%; in assay [15], 101%; in assay [16], 93%; in [17], 90.5%; in assay [18], 98.4%. Further, the growth was 99.9% in assay [19] and 105% in assay [20].

For the compound `CC1=CC(=O)OC1C/C=C(\C)CCC1[C@@]2(C)CCC[C@@](C)(C(=O)O)C2CC[C@@]1(C)O` (stereo not given in full), the growth in assay [1] is 36.8%; in assay [2], 28.4%; in assay [3], 58.4%; in assay [4], 34.3%; in [5] it was 49.2%; in assay [6], 71.4%. Moreover, the growth in [7] is 85.5%; in assay [8], 81.3%; in assay [9], 48.6%; in assay [10], 25.7%; in [11], 14.1%; in assay [12] it was 86.8%. Besides, the growth in [13] is 74%; in [14], 53.3%; in assay [15], 35.4%; in assay [16], 59.1%; in assay [17], -23.8% (active); in assay [18], 15.4%. For the same compound, the growth in assay [19] was 97.3%; in assay [20] it was 26.7%.

In the case of `COc1ccc(CC2c3cc(OC)c(OC)cc3CC[N+]2(C)CCC(=O)OCCCCCOC(=O)CC[N+]2(C)CCc3cc(OC)c(OC)cc3C2Cc2ccc(OC)c(OC)c2)cc1OC` (stereo not given), the growth was 99.8% in [1]; 111% in assay [2]; 99.6% in assay [3]; 92.2% in assay [4]; 91.5% in assay [5]; 87.6% in assay [6]. In addition, the growth in [7] was 93.5%; in [8], 100%; in assay [9] it was 100%; in [10] it was 88.5%; in assay [11], 102%; in assay [12] it was 96%. Also, the growth in assay [13] is 63.4%; in assay [14], 104%; in assay [15], 93.4%; in [16] it was 90.3%; in assay [17], 87.4%; in assay [18] it was 93.3%. Further, the growth was 81% in assay [19] and 99.8% in [20].

For `COc1cc(Nc2ncccc2/C=C/C(=O)c2cc(OC)c(OC)c(OC)c2)cc(OC)c1OC`, the growth was 80.6% in assay [1]; 45.5% in assay [2]; 103% in [3]; 93.3% in assay [4]; 86% in assay [5]; 83.3% in [6]. Further, the growth in assay [7] is 84.2%; in assay [8] it was 78.9%; in assay [9] it was 67%; in [10], 86.7%; in [11], 74.2%; in assay [12] it was 67.8%. Besides, the growth is 67.9% in assay [13]; 80.2% in [14]; 50.8% in assay [15]; 74.1% in assay [16]; 53.9% in [17]; 65.8% in assay [18]. Further, the growth is 17.1% in assay [19] and 90.5% in assay [20].

`CCN(CC)c1ccc(/C=N/NC(=O)c2ccc(S(C)(=O)=O)cc2)c(O)c1`: the growth is 24.5% in assay [1]; 12.4% in assay [2]; 14% in assay [3]; 43.2% in [4]; 28.6% in assay [5]; 21.8% in assay [6]. Further, the growth is 21.4% in assay [7]; 4.01% (active) in [8]; -11.5% (active) in assay [9]; 3.37% (active) in assay [10]; 28.5% in [11]; 21.8% in [12]. The growth in assay [13] was 55.2%; in assay [14] it was 32%; in [15], 20.6%; in [16], 49.2%; in [17] it was -2.99% (active); in [18], -18.5% (active). For the same compound, the growth in assay [19] is 9.68% (active); in assay [20], 27.2%.

The values are drawn from PubChem BioAssay (NCI).
